# Measurements published in PubChem BioAssay (Tox21).
# “And” between values parts separate entries of the source, which are not always exact repeats. Identical values can stand only once. Records with an inconclusive call do not appear. The source made the active and inactive calls. The call rests on the fitted dose curve; in most records, active means well fitted cell-killing curve with a large enough effect in the repeat runs; inconclusive means weak or mixed curves; inactive means no such curve, though single readings can be large or run the other way.
# Assay: qHTS assay to identify small molecule agonists of the peroxisome proliferator-activated receptor delta (PPARd) signaling pathway - cell viability counter screen (AID 743211); further: nearly all actives have a fitted effect of over 55% in size
# Conditions: PPARd-bla HEK293H viability, CellTiter-Glo luminescence, 17 h; series mostly up to 81.1 µM
# Source text: U.S. Tox21 Program National Center for Advancing Translational Sciences [NCATS] NIH Chemical Genomics Center [NCGC] U.S. Environmental Protection Agency [EPA] National Institutes of Environmental Health Sciences [NIEHS] National Toxicology Program [NTP] U.S. Food and Drug Administration [FDA] Tox21 Assay Overview: The peroxisome proliferator-activated receptors (PPARs) are lipid-activated transcription factors of the nuclear receptor superfamily with three distinct subtypes namely PPAR alpha, PPAR delta (PPARd) and PPAR gamma. All these subtypes heterodimerizes with Retinoid X receptor (RXR) and have different physiological functions. […] To identify the compounds that activate PPAR-delta signaling, GeneBLAzer PPAR delta UAS-bla HEK293H cell line (Invitrogen, Carlsbad, CA, USA) containing a beta-lactamase reporter gene under the control of an Upstream Activator Sequence (UAS) was used to screen the Tox21 compound library. The cytotoxicity of the Tox21 compound library against the PPARd-bla cell line was tested in parallel by measuring the cell viability using CellTiter-Glo assay (Promega, Madison, WI) in the same wells.
# Tox21 Assay Protocol Summary: PPARd-bla cells were dispensed at 3000 cells/6uL/well in 1536-well black wall/clear bottom plates using a Multidrop Combi (Thermo Fisher Scientific, Waltham, MA) dispenser. After the assay plates were incubated at 37 C and 5% CO2 for 5 h, 23 nL of compounds dissolved in DMSO, positive controls or DMSO only was transferred to the assay plate by a Pintool station (Kalypsys, San Diego, CA). The assay plates were incubated at 37C for 17 h. After 1 uL of LiveBLAzerTM B/G FRET substrate was added using a Bioraptr Flying Reagent Dispenser (FRD) workstation (Beckman Coulter, Indianapolis, IN, USA), the plates were incubated at room temperature for 2 h, and fluorescence intensity was measured by an Envision plate reader (PerkinElmer, Shelton, CT). For cell viability readout that measures cytotoxicity, 3 ul/well of CellTiter-Glo reagent was added into the assay plates using a Bioraptr FRD. After 30 min incubation at room temperature, the luminescence intensity in the plates was measured using a ViewLux plate reader (PerkinElmer).
# Potency means the concentration at half of the fitted maximal effect.
row,Structure (SMILES),Potency
1,CCOC(=O)C(O)(c1ccc(Cl)cc1)c1ccc(Cl)cc1,13.9 µM (active) and 43.6 µM (active)
2,ClC1=C(Cl)[C@]2(Cl)[C@@H]3[C@@H](Cl)[C@H]4O[C@H]4[C@@H]3C1(Cl)C2(Cl)Cl,54.9 µM (active)
3,OCC(c1ccc(Cl)cc1)c1ccc(Cl)cc1,inactive
4,Cc1ccc(N(SC(F)(Cl)Cl)S(=O)(=O)N(C)C)cc1,19.5 µM (active)
5,c1ccc2c(c1)Sc1ccccc1N2CC1CN2CCC1CC2 (stereo not given),10.6 µM (active)
6,CC1COC(Cn2cncn2)(c2ccc(Oc3ccc(Cl)cc3)cc2Cl)O1 (stereo not given),49 µM (active)
7,O=[N+]([O-])c1c(Cl)c(Cl)cc(Cl)c1Cl,inactive
8,Clc1ccccc1-c1ccccc1Cl,inactive
9,Cc1nnc2n1-c1sc(CCc3ccc(CC(C)C)cc3)cc1C(c1ccccc1Cl)=NC2C (stereo not given),29.8 µM (active)
10,CN1CSC(=S)N(C)C1,3.87 µM (active)
